Test results reported in PubChem BioAssay (EPA / NIEHS).
Inconclusive results are not listed. The source made the active and inactive calls. How the source made its calls, unless noted: active means hit-call score of the fitted dose curve at least 0.9, where 1 is the maximum; inactive means score below 0.9.

Tests used:
[1] = TOX21_p53_BLA_p2_viability: Viability Assessment in the Tox21 HCT-116 p53 Agonism Beta-lactamase Assay, Phase 2 (AID 2283591; active means hit-call score of the fitted dose curve at least 0.9, where 1 is the maximum;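 further: actives lower the ATP signal meaning cytotoxicity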)
Outline: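 Cytotoxicity readout: CellTiter-Glo ATP luminescence, 30 min at room temperature, after the beta-lactamase read. Cells were HCT116 exposed 16 h at 37C to compounds pin-transferred at 217-fold dilution from DMSO stocks.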

[2] = molecular target: Cellular tumor antigen p53 (Homo sapiens) (UniProt P04637); assay: TOX21_p53_BLA_p2_ratio: Tox21 HCT-116 p53 Agonism Beta-lactamase Assay, Ratio, Phase 2 (AID 2283592; active means hit-call score of the fitted dose curve at least 0.9, where 1 is the maximum)
Chain of Cellular tumor antigen p53 (Homo sapiens) (P04637 whole entry, looked up): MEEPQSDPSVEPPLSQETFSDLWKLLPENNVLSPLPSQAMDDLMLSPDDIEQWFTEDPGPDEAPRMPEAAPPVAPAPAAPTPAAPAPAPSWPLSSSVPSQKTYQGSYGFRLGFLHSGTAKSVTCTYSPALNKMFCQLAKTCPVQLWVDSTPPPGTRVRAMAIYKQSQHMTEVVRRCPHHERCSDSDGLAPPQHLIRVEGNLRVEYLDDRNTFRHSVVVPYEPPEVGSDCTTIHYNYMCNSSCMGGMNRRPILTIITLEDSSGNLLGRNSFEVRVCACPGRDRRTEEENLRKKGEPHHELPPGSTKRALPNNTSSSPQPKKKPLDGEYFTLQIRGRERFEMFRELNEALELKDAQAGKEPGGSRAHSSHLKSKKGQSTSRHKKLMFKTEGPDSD
Outline: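 First, HCT116 reporter cells settle for 5 h at 37C. Next, DMSO compound solutions are pinned in (217-fold dilution) and left 16 h. Finally, CCF4-AM substrate is loaded 2 h at room temperature and the 460/530 nm ratio read.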

[3] = TOX21_p53_BLA_p3_viability: Viability Assessment in the Tox21 HCT-116 p53 Agonism Beta-lactamase Assay, Phase 3 (AID 2283593; active means hit-call score of the fitted dose curve at least 0.9, where 1 is the maximum;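 further: cells exposed to compound for 16 h before reading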)
Outline: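 Cellular ATP was quantified by CellTiter-Glo luminescence, read after 30 min at room temperature. Beforehand, HCT116 cells (4000/well) received compound 5 h post-seeding, 217-fold diluted from DMSO, then incubated 16 h at 37C.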

[4] = TOX21_p53_BLA_p4_viability: Viability Assessment in the Tox21 HCT-116 p53 Agonism Beta-lactamase Assay, Phase 4 (AID 2283597; active means hit-call score of the fitted dose curve at least 0.9, where 1 is the maximum;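 further: hits lower the luminescence signal meaning cytotoxicity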)
Outline: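 4000 HCT116 cells per well; 5 h attachment; compounds from DMSO, 217-fold dilution; 16 h at 37C. Then CCF4-AM, 2 h RT, followed by CellTiter-Glo, 30 min RT, luminescence. Decrease = cytotoxicity.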

[5] = TOX21_p53_BLA_p5_viability: Viability Assessment in the Tox21 HCT-116 p53 Agonism Beta-lactamase Assay, Phase 5 (AID 2283600; active means hit-call score of the fitted dose curve at least 0.9, where 1 is the maximum)
Outline: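 Decreased CellTiter-Glo luminescence denotes lost viability. Exposure: 16 h at 37C, 5% CO2, with compounds from DMSO stocks diluted 217-fold in wells of 4000 cells.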

[6] = molecular target: Cellular tumor antigen p53 (Homo sapiens) (UniProt P04637); assay: TOX21_p53_BLA_p4_ratio: Tox21 HCT-116 p53 Agonism Beta-lactamase Assay, Ratio, Phase 4 (AID 2283601; active means hit-call score of the fitted dose curve at least 0.9, where 1 is the maximum)
Outline: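 Signal is the blue/green (460nm/530nm) ratio of cleaved versus uncleaved CCF4-AM substrate, read after 2 h substrate loading. Cells were HCT116 carrying the p53-responsive beta-lactamase reporter, dosed 16 h at 37C, 5% CO2; CellTiter-Glo measured in parallel.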

[7] = CCTE_Shafer_MEA_dev_firing_rate_mean: CCTE's Neural Network Formation Assay for Mean Firing Rate, Shafer Lab (AID 2284031)
Outline: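 Extracellular spike frequency, AUC over DIV 5–12 recordings, in rat cortical neuron MEA cultures dosed from plating; loss direction vs DMSO.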

[8] = CCTE_Shafer_MEA_dev_per_burst_spike_percent: CCTE's Neural Network Formation Assay for Percent of Spikes in a Burst, Shafer Lab (AID 2284032)
Outline: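 Value is trapezoidal AUC over recordings on days 5, 7, 9 and 12 of the well-mean fraction of spikes falling in single-electrode bursts; rat cortical cultures exposed continuously from plating, treatment renewed DIV 5 and 9, fitted downward against DMSO.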

[9] = CCTE_Shafer_MEA_dev_active_electrodes_number: CCTE's Neural Network Formation Assay for Number of Active Electrodes, Shafer Lab (AID 2284040; active means hit-call score of the fitted dose curve at least 0.9, where 1 is the maximum)
Outline: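 Developing rat cortical networks on MEAs, exposed DIV 0–12. Value is the AUC of active-electrode counts (≥5 spikes/min) from days 5, 7, 9, 12, relative to DMSO.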

[10] = CCTE_Shafer_MEA_dev_burst_rate: CCTE's Neural Network Formation Assay for Burst Rate, Shafer Lab (AID 2284042)
Outline: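 Rat primary cortical cultures on PEI/laminin MEA; compound from plating, re-dosed at DIV 5, 9 media change. Single-electrode bursts/recording length, well mean of active electrodes; AUC over DIV 5–12 recordings; loss-of-signal vs DMSO.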

[11] = CCTE_Shafer_MEA_dev_bursting_electrodes_number: CCTE's Neural Network Formation Assay for Number of Bursting Electrodes, Shafer Lab (AID 2284043; active means hit-call score of the fitted dose curve at least 0.9, where 1 is the maximum)
Outline: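 Number of electrodes reaching ≥1 burst every 2 min was recorded at DIV 5, 7, 9 and 12 and collapsed as trapezoidal area under the curve. Cultures were rat cortical neurons on MEA plates, dosed continuously from plating with medium and treatment refreshed on DIV 5 and 9.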

[12] = CCTE_Shafer_MEA_dev_burst_duration_mean: CCTE's Neural Network Formation Assay for Mean Burst Duration, Shafer Lab (AID 2284045)
Outline: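 Mean single-electrode burst duration (first to last spike), averaged over bursting electrodes per well, then integrated as area-under-curve across recordings at days 5, 7, 9 and 12. Rat cortical cultures on MEAs, compound present from plating, refreshed at feeds.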

[13] = CCTE_Shafer_MEA_dev_interburst_interval_mean: CCTE's Neural Network Formation Assay for Mean Interburst Interval, Shafer Lab (AID 2284046);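 further: well-mean interburst interval of bursting electrodes as AUC over four recording days; curve fitted for decrease in interburst interval relative to DMSO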
Outline: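 Rat cortical neurons, 1.5 x 10^5 cells/well, 48-well MEA; compound from day 0 through DIV 12, media and treatment renewed DIV 5/9. Recordings DIV 5, 7, 9, 12; well-mean interburst interval → trapezoidal AUC, loss direction vs DMSO.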

[14] = CCTE_Shafer_MEA_dev_inter_network_spike_interval_mean: CCTE's Neural Network Formation Assay for Mean Inter-network Spike Interval, Shafer Lab (AID 2284047)
Outline: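 Primary rat cortical neurons on PEI-coated 48-well MEAs (16 electrodes/well) were exposed from plating day 0 to DIV 12, with dosing renewed at DIV 5 and 9. Recordings at DIV 5, 7, 9, 12 were collapsed by trapezoidal AUC, loss-of-signal fit vs DMSO.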

[15] = CCTE_Shafer_MEA_dev_network_spike_number: CCTE's Neural Network Formation Assay for Number of Network Spikes, Shafer Lab (AID 2284048);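 further: synchronized bursts across electrodes counted on days 5 7 9 12 and integrated as AUC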
Outline: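 Number of network spikes (coordinated firing across electrodes) recorded on days 5, 7, 9 and 12 and summarised as area under the curve. Rat cortical cultures on MEA, continuous compound exposure with full medium/treatment exchange at DIV 5 and 9.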

[16] = CCTE_Shafer_MEA_dev_network_spike_peak: CCTE's Neural Network Formation Assay for Mean Number of Electrodes in Network Spike, Shafer Lab (AID 2284049)
Outline: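 Rat cortical primary culture, 1.5 x 10^5 cells/well, 48-well MEA (16 electrodes/well). Dosing day 0 through DIV 12, full media/compound exchange DIV 5, 9. AxIS adaptive spike detection; AUC over days 5/7/9/12; loss-of-signal vs DMSO.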

[17] = CCTE_Shafer_MEA_dev_spike_duration_mean: CCTE's Neural Network Formation Assay for Mean Spike Duration, Shafer Lab (AID 2284051);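 further: mean network spike duration pooled as area under curve over DIV 5 to 12 recordings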
Outline: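 Rat cortical primary cultures, 48-well MEA (16 electrodes/well); compound from plating, renewed DIV 5, 9. Network spike duration (AxIS adaptive detector) recorded DIV 5/7/9/12, combined as trapezoidal AUC; loss direction vs DMSO.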

[18] = CCTE_Shafer_MEA_dev_network_spike_duration_std: CCTE's Neural Network Formation Assay for Standard Deviation of Network Spike Duration, Shafer Lab (AID 2284052);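 further: hits are decreases in network spike duration SD versus DMSO vehicle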
Outline: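 Rat cortical cultures, 1.5 x 10^5 cells/well, exposed continuously from plating to DIV 12 with media/compound renewal at DIV 5, 9. Spontaneous activity recorded DIV 5/7/9/12, AxIS adaptive spike detector; AUC across days; negative direction vs DMSO.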

[19] = CCTE_Shafer_MEA_dev_per_network_spike_spike_number_mean: CCTE's Neural Network Formation Assay for Mean Number of Spikes in a Network Spike, Shafer Lab (AID 2284053)
Outline: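 Rat cortical primary cultures on 48-well MEA; compound from day 0, re-dosed with full media change DIV 5, 9. Recorded DIV 5, 7, 9, 12; spikes in 0.05 s window at network-spike peak ÷ total network spikes; AUC; loss vs DMSO.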

[20] = CCTE_Shafer_MEA_dev_per_network_spike_spike_percent: CCTE's Neural Network Formation Assay for Percent of Spikes in a Network Spike, Shafer Lab (AID 2284054)
Outline: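 Metric: fraction of spikes falling in a 0.05 s window at network-spike peaks. Recordings were made on days 5, 7, 9 and 12 and collapsed by trapezoidal AUC. Cultures were rat cortical neurons on MEA plates, dosed continuously from plating, re-dosed at media changes.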

[21] = UKN5_HCS_SBAD2_cell_viability: Viability Assessment in the University of Konstanz (UKN) Leist Lab Neurite Outgrowth Assay in human iPSC-derived immature Dorsal Root Ganglia Neurons (UKN5) (AID 2284056)
Outline: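 iPSC-derived immature peripheral neurons (SBAD2) seeded on Matrigel with CHIR99021, SU5402 and DAPT, dosed 1 h later for 24 h. Viability from Hoechst H-33342 and calcein-AM live staining, high-content imaging; bidirectional fit versus DMSO.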

[22] = CCTE_Shafer_MEA_dev_LDH: CCTE's Lactate Dehydrogenase Assay for Cytotoxicity in the Neural Network Formation Assay, Shafer Lab (AID 2284068; active means hit-call score of the fitted dose curve at least 0.9, where 1 is the maximum;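 further: exposure for twelve days from plating with re-dosing on DIV 5 and 9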)
Outline: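 Rat cortical primary neurons, MEA culture; dosing day 0–12, full medium plus compound exchange DIV 5, 9. Read-out: LDH enzyme activity, spectrophotometric. DMSO = negative control/baseline; signal loss → cytotoxicity.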

[23] = UKN5_HCS_SBAD2_neurite_outgrowth: University of Konstanz (UKN) Leist Lab Neurite Outgrowth Assay in human iPSC-derived immature Dorsal Root Ganglia Neurons (UKN5) (AID 2284070); conditions: actives raise or lower the signal
Outline: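 Neurite outgrowth is quantified as calcein-AM-labelled neurite area in human iPSC-derived peripheral neurons treated for 24 h, starting 1 h after plating in medium with CHIR99021 (1.5 uM), SU5402 (5 uM) and DAPT (5 uM).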

[24] = CCTE_Shafer_MEA_dev_mutual_information_norm: CCTE's Neural Network Formation Assay for Mutual Information Normalization, Shafer Lab (AID 2284091)
Outline: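 Shared information across electrodes, tracked on days 5, 7, 9 and 12 of network development and collapsed as trapezoidal area under the curve. Rat cortical cultures were treated continuously from plating, with treatment renewed at feeds on DIV 5 and 9; DMSO baseline, negative-direction fit.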

[25] = UKN4_HCS_LUHMES_neurite_outgrowth: University of Konstanz (UKN) Leist Lab Neurite Outgrowth Assay in human LUHMES cells (UKN4) (AID 2284206); conditions: actives raise or lower the signal
Outline: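 Neurite area in dopaminergic-model LUHMES neurons is measured by high-content imaging of calcein-AM after 24 h treatment starting shortly after day-2 replating; Hoechst staining tracks viability.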

[26] = CCTE_Mundy_HCI_Cortical_Synap_Neur_Matur_NeuriteSpotCountPerNeuriteLength: CCTE's Synaptogenesis and Neurite Maturation Assay in rat cortical cells for Neurite Spot Count per Neurite Length, Mundy Lab (AID 2284210)
Outline: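 Synaptophysin spots per unit neurite length, measured by automated imaging of MAP2/synaptophysin/Hoechst-stained neurons. Cultures from rat cortex received chemical at DIV 7 with media change through DIV 12; glial growth arrested by AraC at DIV 5; DMSO baseline.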

[27] = CCTE_Mundy_HCI_Cortical_NOG_NeuriteLength: CCTE's Neurite Outgrowth Assay in rat cortical cells for Neurite Length, Mundy Lab (AID 2284213)
Outline: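 First, rat primary cortical cells were plated and, 2 h later, given test chemical as a 1/10 dilution. Finally, βIII-tubulin immunostaining enabled automated imaging of neurite length.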

[28] = CCTE_Mundy_HCI_Cortical_Synap_Neur_Matur_NeuriteLength: CCTE's Synaptogenesis and Neurite Maturation Assay in rat cortical cells for Neurite Length, Mundy Lab (AID 2284214)
Outline: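 DMSO-normalised neurite length, from high-content imaging of anti-MAP2-stained rat cortical cells fixed at DIV 12. Glia were suppressed with AraC (DIV 5) before chemical exposure from DIV 7.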

[29] = CCTE_Mundy_HCI_Cortical_Synap_Neur_Matur_SynapseCount: CCTE's Synaptogenesis and Neurite Maturation Assay in rat cortical cells for Synapse Count, Mundy Lab (AID 2284218)
Outline: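 Endpoint: synapses/neuron by HCI (synaptophysin puncta on MAP2-labelled neurites, Hoechst nuclei). Rat primary cortical cells, AraC DIV 5, dosed DIV 7, fixed DIV 12; DMSO negative control.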

[30] = CCTE_Mundy_HCI_Cortical_Synap_Neur_Matur_CellBodySpotCount: CCTE's Synaptogenesis and Neurite Maturation Assay in rat cortical cells for Cell Body Spot Count, Mundy Lab (AID 2284223)
Outline: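 Primary rat cortical cultures, AraC added at DIV 5; dosed DIV 7 through DIV 12 […]. Fixed, stained for MAP2 and synaptophysin with Hoechst; cell body-associated synaptophysin puncta per neuron counted by high-content imaging, loss vs DMSO.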

[31] = UKN4_HCS_LUHMES_cell_viability: Viability Assessment in the University of Konstanz (UKN) Leist Lab Neurite Outgrowth Assay in human LUHMES cells (UKN4) (AID 2284232)
Outline: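 Measured in replated, 2-day-differentiated LUHMES cells treated 24 h; stained 30 min with H-33342 and calcein-AM before high-content imaging.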

[32] = UKN2_HCS_IMR90_cell_viability: Viability Assessment in the University of Konstanz (UKN) Leist Lab Neural Crest Cell Migration Assay in human induced IMR90 Pluripotent Stem Cells (UKN2) (AID 2284233);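 further: cells exposed to compound for 24 h after a 24 h migration phase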
Outline: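 After calcein-AM/Hoechst staining, viability is quantified by high-content fluorescence imaging, relative to DMSO, in iPSC (IMR90)-derived neural crest cells. Exposure lasts 24 h, starting after a 24 h migration period on PLO/laminin/fibronectin coating.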

[33] = CCTE_Mundy_HCI_hNP1_Casp3_7: CCTE's Caspase-Glo 3/7 Assay in human neuroprogenitor cells for Apoptosis, Mundy Lab (AID 2284240)
Outline: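 Apoptosis is scored by activated caspase-3/7 luminescence in WA09-derived neural progenitor cells, measured 26.5 h after chemical dosing. Values represent gain of signal relative to DMSO vehicle.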

Measured: outcome

COC(=O)[C@H]1[C@@H](OC(=O)c2ccccc2)C[C@@H]2CC[C@H]1N2C
inactive: all assays above
